# Compound activity (PubChem)
# POLB inh: qHTS Assay for Inhibitors of DNA Polymerase Beta | 1.3% of 340,000 active | Pol beta primer extension/strand displacement, fluorescence kinetic | Potency, µM (top dose mostly 114 µM), inactives show at the highest dose activity change, negative = inhibition, actives largely listed as inhibitors; further: potency means the concentration at half of the fitted maximal effect; on the % scale 0 is the no-effect control and ±100 the full control effect
#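 Kinetic readout of DNA synthesis with strand displacement by Pol beta. Compound and 10 nM enzyme sit 15 min at room temperature; 50 nM substrate starts the reaction, read immediately and at 10 min.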
# Pol kappa inh-1: qHTS for Inhibitors of Polymerase Kappa; DNA polymerase kappa (Homo sapiens), Q9UBT6; purified Pol kappa, fluorescent DNA synthesis assay, 10 min; Potency, µM (titrated, usually from 107 µM), for the others: top-dose activity, negative = inhibition, actives largely listed as inhibitors; 0.53% of 400,000 active; further: potency means the concentration at half of the fitted maximal effect; on the % scale 0 is the no-effect control and ±100 the full control effect
#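 Enzyme at 10 nM met test compounds for 15 min at room temperature. Substrate addition (50 nM final) began the reaction, which was monitored by fluorescence at 0 and 10 min.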
# Pol iota inh: qHTS for Inhibitors of Polymerase Iota | 1% of 390,000 active | Pol iota fluorescent replication assay, 10 min | AID 588590, 2011 | Potency, µM (doses to about 115 µM), without a hit: at the top dose activity, negative = inhibition, usual class: inhibitors; further: potency means the concentration at half of the fitted maximal effect
#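 Fluorescent replication assay read twice, at 0 min and 10 min after adding 50 nM (final) substrate. Enzyme (10 nM) and compounds were first incubated 15 min at room temperature; enzyme-free buffer wells were negative controls.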
# FEN1 inh: qHTS Assay for the Inhibitors of Human Flap endonuclease 1 (FEN1). AID 588795, 2011. Recombinant FEN1 flap cleavage, fluorescence, 15 min. Potency, µM (top dose mostly 114 µM), for the others: at the highest dose activity change, negative = inhibition, most hits filed as inhibitors. P39748. 0.35% of 390,000 active; further: potency means the concentration at half of the fitted maximal effect; on the % scale 0 is the no-effect control and ±100 the full control effect; nearly all actives have a fitted effect of over 65% in size
#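 Enzyme 10 nM, 15 min RT preincubation with compound; start with substrate 50 nM final; reads at 0 and 15 min; qHTS titration, four-parameter Hill fit.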
# Pol eta inh-1: qHTS for Inhibitors of Polymerase Eta; DNA polymerase eta (Homo sapiens), Q9Y253; recombinant Pol eta, fluorescent DNA replication assay; Potency, µM (top dose mostly 114 µM), for inactives: at the top dose activity change, negative = inhibition, actives largely listed as inhibitors; 1.2% of 390,000 active; further: potency means the concentration at half of the fitted maximal effect; on the % scale 0 is the no-effect control and ±100 the full control effect
#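 Pol eta (10 nM) was preincubated with compounds for 15 min at room temperature, after which fluorescent replication substrate (50 nM final) was added to start the reaction. Fluorescence was read kinetically at 0 and 10 min.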
# TDP1 inh: qHTS Assay for Inhibitors of Tyrosyl-DNA Phosphodiesterase (TDP1); recombinant TDP1, AlphaScreen DNA substrate cleavage; Tyrosyl-DNA phosphodiesterase 1 (Homo sapiens), Q9NUW8; Potency, µM (titrated, usually from 130 µM), for the others: top-dose activity change, negative = inhibition, usual class: inhibitors; AID 485290, 2010; 0.28% of 350,000 active; further: potency means the concentration at half of the fitted maximal effect; on the % scale 0 is the no-effect control and ±100 the full control effect; nearly all actives have a fitted effect of over 40% in size
# Target sequence (Q9NUW8 whole entry, looked up): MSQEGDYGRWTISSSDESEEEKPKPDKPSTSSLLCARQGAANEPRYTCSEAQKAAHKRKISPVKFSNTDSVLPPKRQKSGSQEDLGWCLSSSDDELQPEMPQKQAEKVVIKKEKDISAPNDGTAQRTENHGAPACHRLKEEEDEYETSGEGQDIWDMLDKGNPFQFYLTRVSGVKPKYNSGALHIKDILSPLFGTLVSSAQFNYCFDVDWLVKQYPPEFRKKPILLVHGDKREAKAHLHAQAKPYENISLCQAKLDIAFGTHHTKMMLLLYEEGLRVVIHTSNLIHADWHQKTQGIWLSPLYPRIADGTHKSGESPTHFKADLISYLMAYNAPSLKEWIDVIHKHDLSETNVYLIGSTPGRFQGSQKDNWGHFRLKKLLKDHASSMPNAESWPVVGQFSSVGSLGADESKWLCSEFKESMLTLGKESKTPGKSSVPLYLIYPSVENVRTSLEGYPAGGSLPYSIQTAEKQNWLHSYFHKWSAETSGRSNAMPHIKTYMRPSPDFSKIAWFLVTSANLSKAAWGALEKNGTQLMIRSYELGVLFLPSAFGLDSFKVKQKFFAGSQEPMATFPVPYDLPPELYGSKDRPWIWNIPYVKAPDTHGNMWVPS
#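 Enzyme-compound mixtures sat 15 min at room temperature, followed by a 5 min reaction with 15 nM final substrate and 10 min with AlphaScreen beads. Recombinant human Tdp1 was used at 1 nM final.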
# TbPGK inh: qHTS for inhibitors of Phosphogylcerate Kinase: Hit Validation Screen; shares compounds with Pol kappa inh-1; TbPGK coupled GAPDH assay, Kinase-Glo luminescence; Potency, µM (top dose mostly 57.5 µM), for inactives: at the highest dose activity change, negative = inhibition, hits mostly inhibitors; 79% of 500 active; further: potency means the concentration at half of the fitted maximal effect; on the % scale 0 is the no-effect control and ±100 the full control effect; nearly all actives have a fitted effect of over 65% in size
# Pol iota confirm: qHTS for Inhibitors of Polymerase Iota: Confirmatory Assay for Cherry-picked Compounds | shares compounds with Pol kappa inh-1 | Pol iota primer extension, TAMRA/BHQ fluorescence | Potency, µM, actives largely listed as inhibitors | 77% of 1,500 active; further: potency means the concentration at half of the fitted maximal effect
# GALK confirm: Confirmation Assay for Inhibitors of Human Galactokinase (GALK); shares compounds with Pol eta inh-1; purified GALK, Kinase-Glo ATP depletion luminescence; Potency, µM (highest dose often 115 µM), inactives show at the top dose activity, negative = inhibition, most hits filed as inhibitors; 70% of 150 active
# GALK redox cs: Confirmatory Assay for Inhibitors of Human Galactokinase (GALK): Phenol-HRP redox assay counterscreen; shares compounds with Pol eta inh-1; AID 2035, 2009; 40% of 150 active; Potency, µM (titrated, usually from 115 µM), for the others: at the highest dose activity change, negative = H2O2 signal, hits mostly inhibitors; Phenol red-HRP H2O2 redox cycling, absorbance 600 nm
# HEK293 viability: Secondary Assay for Inhibitors of Human Galactokinase (GALK): HEK-293 Cell Viability Assay; shares compounds with Pol eta inh-1; HEK-293 viability, ATP luminescence (CellTiter-Glo), 24/48 h; Potency, µM (top dose mostly 46.1 µM), for the others: top-dose activity change, negative = cytotoxicity, most hits filed as inhibitors; 10% of 170 active; AID 2547, 2010; further: potency means the concentration at half of the fitted maximal effect; on the % scale 0 is the no-effect control and ±100 the full control effect
# Pol kappa inh-2: qHTS for Inhibitors of Polymerase Kappa: Confirmatory Assay for Cherry-picked Compounds; shares compounds with Pol eta inh-1; purified Pol-kappa, fluorescent strand-displacement substrate; Potency, µM, most hits filed as inhibitors; 76% of 920 active; AID 720501, 2013; further: potency means the concentration at half of the fitted maximal effect
# Pol eta inh-2: qHTS for Inhibitors of Polymerase Eta: Confirmatory Assay for Cherry-picked Compounds; shares compounds with Pol eta inh-1; Pol eta primer extension, TAMRA/BHQ fluorescence, 10 min; Potency, µM, actives largely listed as inhibitors; 64% of 2,600 active; AID 720502, 2013; further: potency means the concentration at half of the fitted maximal effect
# * hit, by the source's call; ? = inconclusive; / = no result given; [ ] = another dose, or the depositor's remark. Shown are actives, neighbours in structure and some others; about 2.4% of the full set was active somewhere. The call rests on the fitted dose curve; in most records, active means well fitted curve in the direction sought with a large enough effect; inconclusive means small, poorly fitted or top-dose-only effect, or another doubt; inactive means no such curve, though single readings can be large; an effect the other way counts as inactive or inconclusive.
SMILES,POLB inh,Pol kappa inh-1,Pol iota inh,FEN1 inh,Pol eta inh-1,TDP1 inh,Pol iota confirm,Pol eta inh-2,others
Cc1ccc(NC(=O)Cn2cc(S(=O)(=O)Cc3ccc(F)cc3)c3ccccc32)cc1Cl,25µM*,?,79µM*,-12%,18µM*,-2%,47*,43*,
CC(CS(=O)(=O)c1ccc2c(c1)NC(=O)CS2)C(=O)NCc1ccccc1Cl (stereo not given),100µM*,?,45µM*,-21%,18µM*,8.9µM*,?,34*,TbPGK inh=1.8µM*
COc1ccc(C(=O)OCC(=O)Nc2ncc([N+](=O)[O-])s2)cc1OC,/,22µM*,?,35µM*,3.2µM*,/,19*,?,TbPGK inh=18µM*;Pol kappa inh-2=6.7*
CCOc1cc(N2CCOCC2)c(OCC)cc1NC(=O)c1cc(-c2ccco2)nc2ccccc12,?,4%[60.1 µM],?,-3%,79µM*,0%,?,/,
FC(F)(F)c1ccc2c(c1)ncc1c(-c3ccccc3)nn(-c3ccccc3)c12,0%,0%,?,-8%,-2%,2%,/,/,
O=C(COC(=O)c1ccc(S(=O)(=O)Nc2ccccc2)cc1)NCc1ccco1,?,-21%,1%,-2%,7%,3%,/,/,
COc1ccc(C2Nc3ccccc3C(=O)N2c2ccc(F)cc2)cc1COc1ccc(NC(C)=O)cc1 (stereo not given),/,0%,10%,7%,/,0%,/,/,
O=c1cc(-c2ccc(O)cc2)oc2cc(O)c(C3OC(CO)C(O)C(O)C3O)c(O)c12 (stereo not given),8.9µM*,40µM*,35µM*,?,20µM*,-3%,34*,24*,
Cc1ccc(NC(=O)COC(=O)c2ccc(Br)o2)cc1S(=O)(=O)N1CCCCC1,/,1%,-19%,-6%,-10%,1%,/,/,
CSc1ccc(/C=C/c2nc3ccccc3n2S(=O)(=O)c2ccc(F)c(C)c2)cc1,13%,-7%[60.1 µM],2%,-18%,-20%,8%,/,/,TbPGK inh=10µM*
COc1ccc(CNC(=O)COC(=O)c2ccc(C)c(S(=O)(=O)N3CCOCC3)c2)cc1,/,0%,-21%,-2%,2%,-3%,/,/,
O=C(CN1C(=O)/C(=C2\SC(=S)N(CCS(=O)(=O)O)C2=O)c2ccccc21)Nc1cccc(Br)c1,?,?,?,?,?,/,/,/,TbPGK inh=15µM*
COc1ccc2c(c1)c(=O)oc1cc(OCC(=O)NC3CCCCC3)ccc12,22µM*,?,25µM*,-3%,79µM*,/,?,67*,Pol kappa inh-2=?
COCCOC(=O)c1[nH]c2c(c1C)C(=O)CC(c1ccco1)C2 (stereo not given),11µM*,22µM*,-79%,?,13µM*,/,42*,38*,
CN1/C(=C/C=C/c2n(C)c3cc([N+](=O)[O-])c([N+](=O)[O-])cc3[n+]2C)C(C)(C)c2ccccc21,/,/,/,/,?,/,/,/,TbPGK inh=?
C/C(N)=C(/C#N)C(=O)CSc1nnc(Nc2cccc(C)c2)s1,40µM*,?,?,?,20µM*,?,75*,?,
C=C(C)C(=O)Nc1ccc2c(c1)OCCOCCOCCO2,10µM*,79µM*,?,?,22µM*,/,/,19*,TbPGK inh=?
Cc1cc(=O)[nH]c(N/N=C/c2c(O)n(-c3ccccc3)c(=O)c3ccccc23)n1,45µM*,-25%,0%,-9%,22µM*,11%,75*,60*,
Cc1ccc2c(c1)-c1c(cnn1CC(=O)N1CCN(c3cc(C)ccc3C)CC1)CO2,30%,11%,27%,-12%,-5%,0%,/,/,
COc1cc(/C=C/CO)ccc1O[C@@H]1O[C@H](CO)[C@@H](O)[C@H](O)[C@H]1O,/,23%,28%,?,-3%,/,/,/,
CCCCN(C(=O)CN1CC(C)OC(C)C1)c1c(N)n(CC(C)C)c(=O)[nH]c1=O (stereo not given),-1%[57.1 µM],-5%,11%,5%,-11%,5%,/,/,
O=C(Nc1ccc(Nc2ccccc2)cc1)c1ccccc1F,16%,-15%,-27%,-5%,-10%,/,/,/,
CCOCCCNC(=O)c1cc2c(-c3ccc(Cl)cc3)nn(C)c2s1,4%,-9%,7%,-13%,-9%,1%,/,/,
C=CC(=O)N1C/C(=C/c2ccc(F)cc2)C(=O)/C(=C\c2ccc(F)cc2)C1,/,79µM*,11µM*,-18%,10µM*,/,60*,76*,TbPGK inh=5.8µM*
COc1ccc(-c2noc(-c3ccc(NCc4ccc(C)cc4)c([N+](=O)[O-])c3)n2)cc1OC,?,-25%,0%,-1%,-17%,6%,/,/,
